Several values for one entry are separate records, joined by “and”; a condition that tells them apart may be missing. Equal values may be shown once. Records with an inconclusive call do not appear. Activity calls are given as the source filed them. Calls follow the shape of the dose curve; as a rule, active = well fitted curve in the direction sought with a large enough effect in the repeat runs; inconclusive = weak or mixed curves; inactive = no such curve, though single readings can be large; an effect the other way counts as inactive or inconclusive.
Legend:
[1] = qHTS RealTime-Glo MT Cell Viability Assay in HepG2 cells - 40 hour (AID 1224870); also: nearly all actives have a fitted effect of over 50% in size
Summary of the method: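 HepG2 cells mixed with RealTime-Glo MT reagents (NanoLuc plus cell-permeant prosubstrate) were seeded at 600 cells/well, incubated 5 h at 37 C/5% CO2, then pinned with compounds in DMSO; nonlytic luminescence tracked viability during 40 h treatment.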

[2] = A CellTox Green Cytotoxicity Assay to monitor cytotoxicity in HEK293 cells - 40 hour (AID 1224871); also: nearly all actives have a fitted effect of over 45% in size
Summary of the method: (§1)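 Tox21 screen in HEK293: membrane-impermeant cyanine dye fluoresces on binding dead-cell DNA; compound pinned 5 h post-seeding, plates held at 37 C, signal read repeatedly through 40 h.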

[3] = qHTS RealTime-Glo MT Cell Viability Assay in HEK293 cells - 16 hour (AID 1224872); also: top concentration of the series differs between compounds; nearly all actives have a fitted effect of over 50% in size
Summary of the method: (§2)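 Luminescence generated by NanoLuc from substrate produced by living HEK293 cells served as the viability signal. Each value reflects the reading at its stated time point during continuous 40 h compound exposure at 37 C.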

[4] = qHTS RealTime-Glo MT Cell Viability Assay in HEK293 cells - 40 hour (AID 1224874); settings: RealTime-Glo luminescence; max response: active compounds read low; also: nearly all actives have a fitted effect of over 50% in size
Summary of the method: (§3)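 HEK293 + NanoLuc + prosubstrate, 600 cells/well; 5 h, 37 C/5% CO2; compound 23 nL in DMSO by pintool; 37 C; luminescence read at 0, 8, 16, 24, 32 and 40 h time points.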

[5] = A CellTox Green Cytotoxicity Assay to monitor cytotoxicity in HepG2 cells - 16 hour (AID 1224876); also: nearly all actives have a fitted effect of over 45% in size
Summary of the method: (§4)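 Measurements at 0, 8, 16, 24, 32 and 40 h of treatment captured CellTox Green fluorescence in HepG2 cells that had been co-plated with reagent and preincubated 5 h at 37 C/5% CO2.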

[6] = qHTS RealTime-Glo MT Cell Viability Assay in HepG2 cells - 32 hour (AID 1224877); also: nearly all actives have a fitted effect of over 55% in size
Summary of the method: (§5)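 Tox21 10K library screened in qHTS format on HepG2 cells carrying RealTime-Glo reagents. Compounds were added after a 5 h preincubation, and the luminescent signal from continuous culture was measured repeatedly during 40 h treatment.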

[7] = A CellTox Green Cytotoxicity Assay to monitor cytotoxicity in HepG2 cells - 24 hour (AID 1224878); also: nearly all actives have a fitted effect of over 45% in size
Summary of the method: as §4

[8] = A CellTox Green Cytotoxicity Assay to monitor cytotoxicity in HepG2 cells - 40 hour (AID 1224879); also: nearly all actives have a fitted effect of over 40% in size
Summary of the method: as §4

[9] = qHTS RealTime-Glo MT Cell Viability Assay in HEK293 cells - 0 hour (AID 1224880); also: top concentration of the series differs between compounds; nearly all actives have a fitted effect of over 45% in size
Summary of the method: as §3

[10] = A CellTox Green Cytotoxicity Assay to monitor cytotoxicity in HepG2 cells - 0 hour (AID 1224882); also: nearly all actives have a fitted effect of over 35% in size
Summary of the method: as §4

[11] = A CellTox Green Cytotoxicity Assay to monitor cytotoxicity in HepG2 cells - 32 hour (AID 1224883); also: nearly all actives have a fitted effect of over 50% in size
Summary of the method: as §4

[12] = A CellTox Green Cytotoxicity Assay to monitor cytotoxicity in HEK293 cells - 8 hour (AID 1224884); also: nearly all actives have a fitted effect of over 35% in size
Summary of the method: as §1

[13] = qHTS RealTime-Glo MT Cell Viability Assay in HepG2 cells - 16 hour (AID 1224885); also: nearly all actives have a fitted effect of over 50% in size
Summary of the method: as §5

[14] = qHTS RealTime-Glo MT Cell Viability Assay in HEK293 cells - 24 hour (AID 1224886)
Summary of the method: as §2

[15] = qHTS RealTime-Glo MT Cell Viability Assay in HEK293 cells - 8 hour (AID 1224887)
Summary of the method: as §3

[16] = A CellTox Green Cytotoxicity Assay to monitor cytotoxicity in HEK293 cells - 16 hour (AID 1224888); also: nearly all actives have a fitted effect of over 35% in size
Summary of the method: as §1

[17] = qHTS RealTime-Glo MT Cell Viability Assay in HepG2 cells - 0 hour (AID 1224889); also: nearly all actives have a fitted effect of over 50% in size
Summary of the method: as §5

[18] = A CellTox Green Cytotoxicity Assay to monitor cytotoxicity in HEK293 cells - 24 hour (AID 1224875)
Summary of the method: as §1

[19] = A CellTox Green Cytotoxicity Assay to monitor cytotoxicity in HEK293 cells - 32 hour (AID 1224881); also: nearly all actives have a fitted effect of over 40% in size
Summary of the method: as §1
% is scaled to controls: 0 for no effect and ±100 for the full control effect.

COc1cc(O)c(C(=O)c2ccccc2)cc1S(=O)(=O)O
inactive: outcome [1] | Potency [2] | Potency [3] | max response [4] 0.237% and 12.7% and -17.6% | Potency [5] | outcome [6] | Potency [7] | Potency [8] | Potency [9] | Potency [10] | Potency [11] | Potency [12] | Potency [13] | Potency [14] | Potency [15] | Potency [16] | Potency [17]

COc1ccccc1NC(=O)CC(C)=O
inactive: outcome [1] | Potency [2] | Potency [3] | max response [4] -0.191% and 6.19% | Potency [18] | Potency [5] | outcome [6] | Potency [7] | Potency [8] | Potency [19] | Potency [10] | Potency [11] | Potency [12] | Potency [13] | Potency [14] | Potency [15] | Potency [16] | Potency [17]

CC(=O)Oc1ccccc1C(=O)O
inactive: outcome [1] | Potency [2] | Potency [3] | max response [4] -0.0178% and 14.7% and 2.62% | Potency [5] | outcome [6] | Potency [7] | Potency [8] | Potency [9] | Potency [19] | Potency [10] | Potency [11] | Potency [12] | Potency [13] | Potency [14] | Potency [15] | Potency [16] | Potency [17]

CC(C)Cc1ccc(C(C)C(=O)O)cc1 (stereo unspecified)
inactive: outcome [1] | Potency [2] | Potency [3] | max response [4] 5.92% and 7.46% and 3.63% | Potency [5] | outcome [6] | Potency [7] | Potency [8] | Potency [19] | Potency [10] | Potency [11] | Potency [12] | Potency [13] | Potency [15] | Potency [16] | Potency [17]

CCn1cc(C(=O)O)c(=O)c2ccc(C)nc21
inactive: outcome [1] | Potency [2] | Potency [3] | max response [4] 3.61% and -3.49% and 2.76% | Potency [18] | Potency [5] | outcome [6] | Potency [7] | Potency [8] | Potency [10] | Potency [11] | Potency [12] | Potency [13] | Potency [14] | Potency [15] | Potency [16] | Potency [17]

OCCCc1ccccc1
inactive: outcome [1] | Potency [2] | Potency [3] | max response [4] 12.9% and 2.88% | Potency [5] | outcome [6] | Potency [7] | Potency [8] | Potency [9] | Potency [19] | Potency [10] | Potency [11] | Potency [12] | Potency [13] | Potency [14] | Potency [15] | Potency [16] | Potency [17]

Cc1cccc2ccccc12
inactive: outcome [1] | Potency [2] | Potency [3] | max response [4] 3.52% and 3.07% | Potency [18] | Potency [5] | outcome [6] | Potency [7] | Potency [8] | Potency [19] | Potency [10] | Potency [11] | Potency [12] | Potency [13] | Potency [14] | Potency [15] | Potency [16] | Potency [17]

CCCCC/C(C=O)=C\c1ccccc1
inactive: outcome [1] | Potency [2] | Potency [3] | max response [4] -12% and 4.41% and 0.735% | Potency [5] | outcome [6] | Potency [7] | Potency [8] | Potency [19] | Potency [10] | Potency [11] | Potency [12] | Potency [13] | Potency [14] | Potency [15] | Potency [16] | Potency [17]

CC1=NN(c2ccccc2)C(=O)C1
inactive: outcome [1] | Potency [2] | Potency [3] | max response [4] -0.0619% and 3.79% and -1.74% | Potency [18] | Potency [5] | outcome [6] | Potency [7] | Potency [8] | Potency [10] | Potency [11] | Potency [12] | Potency [13] | Potency [15] | Potency [16] | Potency [17]

CC1(C)O[C@@H]2[C@@H](CO[C@@]3(COS(N)(=O)=O)OC(C)(C)O[C@@H]23)O1
inactive: outcome [1] | Potency [2] | Potency [3] | max response [4] -1.97% | Potency [5] | outcome [6] | Potency [7] | Potency [8] | Potency [19] | Potency [10] | Potency [11] | Potency [12] | Potency [13] | Potency [15] | Potency [16] | Potency [17]
